40 molecules from PubChem BioAssay (NCI) can be followed below.

About 83,000 compounds went through this panel and 20% of them were active in at least one assay; those are over-represented in the sample as a whole.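 In brief: 96-well plates, 48 h treatment, single concentration, percent growth endpoint.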 Unmarked numbers belong to inactive results. Calls of active or inactive are those of the source.

The assay concerns A498 renal. The assay is described as follows: NCI-60 one-dose screen, 48 h (100 = growth as untreated, 0 = no growth, -100 = all killed). To be noted: 10 µM unless noted. Here is the method: Growth inhibition of the A498 human tumor cell line is measured as a screen for anti-cancer activity. Cells are grown in 96 well plates and exposed to the test compound for 48 hours. Compounds are tested at a single concentration, which is 10^-5 M for most compounds. The reported endpoint is percent growth (GI% or GIPRCNT), where numbers from 0 - 100% represent growth inhibition, and numbers from -100% - 0 represent cell death. For example, a value of 40 represents 60% growth inhibition. A value of 0 means no net growth occurred over the course of the experiment. A value of -40 indicates 40% of cells at the beginning of the experiment died by the end of the experiment. A value of -100 means all cells are dead at the end of the experiment.
NCI-60 Human Tumor Cell Lines Screen was performed using the standard one-dose NCI protocol, which is described in more detail at https://dtp.cancer.gov/discovery_development/nci-60/default.htm.
Compounds with GIPRCNT values below 10 were considered active. Activity score was based on GIPRCNT using the following formula: […]
Score is 0 for GIPRCNT values of 100 or above, 50 for GIPRCNT values of 0, and 100 for GIPRCNT values of -100.
Consider `COC(=O)c1ccc2c(c1)c1c(C)c3ccncc3c(C)c1n2C`, for which the growth is -0.17% (active).
The same measure for `COc1cc(/C=C/c2cc(/C=C/c3ccc(O)c(OC)c3)n(C(=O)Nc3ccc(F)cc3)n2)ccc1O`: 31.5%; for `N#Cc1c(NC(=O)c2cccs2)[n+]([O-])c2ccc(Cl)cc2[n+]1[O-]`: 41.4%; for `CC1(C)C2CC=C(/C=N/NC(=O)C3CCC(=O)N3)C1C2` (stereo not given): 102%.
The same measure for `O=C1Nc2ccccc2/C1=C/c1cn(C[C@@H](O)Cn2c3ccccc3c(=O)c3ccccc32)c2ccccc12`: 91.1%; for `CN1CCN(c2ccc(NC(=O)c3cncnc3Nc3ccc4c(ccn4Cc4cccc(F)c4)c3)cc2)CC1`: 77%.
In the case of `COc1cc(N2C(=O)[C@H](c3ccccc3)C2c2ccc(SC)cc2)cc(OC)c1OC` (stereo not given in full) it was -4.14% (active); in that of `CCN(CC)CCCC(C)Nc1ccc2cc(OC)ccc2n1` (stereo not given), 84.5%.
Turning to `C/C(=C(\c1ccc(OCCN2CCCCCC2)cc1)c1ccc(OC(=O)Cc2ccccc2)cc1)c1ccc(Cl)cc1`, the growth was 79%.
In the case of `CCOC(=O)/C=C/c1c(C)[nH]c(=O)[nH]c1=O` it was 111%; in that of `C=C1C(=O)O[C@H]2[C@H]1CC/C(CNC(=O)c1cc3ccccc3[nH]1)=C\CC[C@@]1(C)O[C@@H]21`, -63.4% (active).
In the case of `COc1cc(C(=O)/C=C/c2ccc(N3CCN(C)CC3)cc2)cc(OC)c1OC`, the growth is 108%.
The same measure for `COc1ccc(C2CC(c3ccc(Nc4nc(Nc5ccc(F)cc5)nc(Nc5ccc(F)cc5)n4)cc3)=NN2C(C)=O)cc1` (stereo not given): 85.3%; for `COP(=O)(OC)c1nnn(-c2cccc([N+](=O)[O-])c2)c1C`: 101%.
In the case of `COc1cccc(NC(=O)c2cccc(C3CCc4c(cc(OC)c(OC)c4OC)O3)c2)c1` (stereo not given) it was 30.2%; in that of `COc1cc(C(=O)c2c(N)ncn2-c2ccccc2)cc(OC)c1OC`, 90.2%; in that of `Cc1ccc(-c2nc(C#N)c(S(=O)(=O)NCCO)o2)cc1`, 108%.
With `N#C/C(=C\c1ccc(Br)cc1)c1cc2ccccc2[nH]1`, the growth was 89.1%.
Regarding `CN1CCN(Cc2ccc(NC(=O)c3cncc(C#Cc4cncc5ncccc45)c3)cc2C(F)(F)F)CC1`, the growth was -25.5% (active).
In the case of `COc1ccc2nc(SCC(=O)Nc3ccccc3C)[nH]c2c1` it was -41.9% (active).
The same measure for `COc1cc2c(/C=C3\C(=O)Nc4ccccc43)c(C(=O)O)[nH]c2cc1C`: 136%.
The same measure for `Cc1ccc(-c2nc(C(Cl)Cl)nc3cc(C)nn23)cc1`: -2.75% (active).
Turning to `CN1CCN(Cc2ccc(NC(=O)c3cncc(C#Cc4cncc5[nH]ncc45)c3)cc2C(F)(F)F)CC1`, the growth is -49.5% (active).
The same measure for `C#Cc1cccc(Oc2ccc(NC(=O)CCl)cc2)c1`: 102% [8.25 µM]; for `COc1ccc(C2=NN(C(C)=O)C(c3ccc(Oc4ccnc5cc(Cl)ccc45)c(OC)c3)C2)cc1` (stereo not given): 66.3%.
Take `CCOC(=O)C(=Cc1cccc(C#N)c1)C(=O)OCC`: the growth is 122%.
In the case of `Cc1ccc(C(=O)c2ccc(CC(=O)N/N=C/c3ccc(O)cc3O)n2C)cc1` it was 87.4%; in that of `O=C1OCC2=C1C(c1cccc(C(F)(F)F)c1)c1cc3c(cc1N2CCO)OCO3` (stereo not given), 20.9%.
With `O=C(NCc1ccccc1O)c1cccc2ccccc12`, the growth is 56%.
Regarding `C=C1C(=O)O[C@H]2[C@H]1CC/C(Cn1cc(-c3cc(C(F)(F)F)cc(C(F)(F)F)c3)nn1)=C\CC[C@@]1(C)O[C@@H]21`, the growth is -94.5% (active).
The same measure for `COc1ccc(Cl)cc1Nc1nc(C(F)(F)F)ccc1C(=O)N/N=C/c1ccccc1Cl`: 28.1%.
The same measure for `CCCCCCCCn1ccc2cc(NC(=O)Cn3cc(CN4CCCCCC4)nn3)ccc21`: 88.9%; for `C#CC#CC#CC#CC#CC#CC#CC#CC[C@H]1OC[C@@H](COC(=O)O[C@@H](C(=O)O[C@H]2C[C@@]3(O)[C@@H](OC(=O)c4ccccc4)[C@@H]4[C@]5(OC(C)=O)CO[C@@H]5C[C@H](O)[C@@]4(C)C(=O)[C@H](OC(C)=O)C(=C2C)C3(C)C)[C@@H](NC(=O)c2ccccc2)c2ccccc2)O1`: 45.4%; for `Cc1ncc(C(=O)Nc2ccc(CN3CCN(C)CC3)c(C(F)(F)F)c2)cc1C#Cc1cnc(N)c2cnccc12`: -90.5% (active).
In the case of `COc1cccc(C(=O)OCC(O)C(=O)NC23CC4CC(CC(C4)C2)C3)c1` (stereo not given) it was 96.9%.
For the molecule `Clc1ccc(-c2nc(-c3c[nH]c4ncccc34)cs2)cc1`, the growth is 47.2% [100 µM].
In the case of `CCn1cc(CNc2ccc(C(=O)Nc3cc4cc(OC)c(OC)cc4c(C)n3)cc2)c(C)n1` it was 93.6%.
In the case of `C#CCOc1ccc2ncnc(Nc3cccc(NC(=O)CCl)c3)c2c1` it was 89.1%.
In the case of `Cn1c(=O)c2c(c3ccccc31)OC(N)=C(C#N)C21C(=O)c2ccccc2C1=O` it was 82.8%.
Regarding `CCOC(=O)CSc1nc2sc3c(c2c(=O)n1-c1ccc([N+](=O)[O-])cc1)CCCCC3`, the growth is 85.3%.
